# Measurements: PubChem BioAssay
# Activity calls are given as the source filed them.
# Legend:
# Albumin (Bos taurus) = Albumin (Bos taurus) (UniProt P02769); assay: compounds binding labelled BSA control protein – biochemical, small-molecule microarray, Alexa647 label, 635/667 nm fluorescence, artefact control for SMM control protein annotation, profiling panel (AID 1118); conditions: BSA-A647 binding, fluorescence 635 nm, higher = more signal;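 further: score merges 667 nm emission intensity and signal-to-noise per printed compound spot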
# Chain of Albumin (Bos taurus) (P02769 whole entry, looked up): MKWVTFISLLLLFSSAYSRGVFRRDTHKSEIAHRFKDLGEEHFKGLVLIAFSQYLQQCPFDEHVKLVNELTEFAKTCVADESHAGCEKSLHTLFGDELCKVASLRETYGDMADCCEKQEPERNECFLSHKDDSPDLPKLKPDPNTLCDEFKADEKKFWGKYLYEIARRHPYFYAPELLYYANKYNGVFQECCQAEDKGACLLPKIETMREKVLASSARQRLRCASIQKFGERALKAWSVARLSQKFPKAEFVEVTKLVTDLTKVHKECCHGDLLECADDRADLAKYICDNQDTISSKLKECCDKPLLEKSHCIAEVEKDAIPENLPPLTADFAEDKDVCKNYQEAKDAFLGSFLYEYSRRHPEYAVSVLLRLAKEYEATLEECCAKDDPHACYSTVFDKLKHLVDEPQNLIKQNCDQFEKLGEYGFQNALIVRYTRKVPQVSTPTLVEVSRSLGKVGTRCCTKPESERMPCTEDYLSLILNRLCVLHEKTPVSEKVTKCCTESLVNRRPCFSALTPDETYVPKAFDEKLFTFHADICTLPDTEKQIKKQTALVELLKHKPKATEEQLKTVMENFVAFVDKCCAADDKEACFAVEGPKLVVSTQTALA
# [1] = probe aXIP binding to arrayed compounds – biochemical, NeuroSMM set, 635/667 nm fluorescence, primary screen (AID 1119); conditions: small-molecule microarray, higher = more signal, called active from +8 up or from −8 down;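 further: probe is the protein aXip251-270 applied at 1 µg/mL to compound-printed slides; binding of probe to printed compounds measured as 667 nm fluorescence plus signal to noise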
# [2] = probe aNOTCH3 binding on compound microarray – biochemical, small-molecule microarray, 635/667 nm fluorescence, primary screen (AID 1120); conditions: higher = more signal;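 further: probe is a biotin-tagged antibody raised against NOTCH3 rather than NOTCH3 protein; score merges spot fluorescence near 667 nm with spot signal to noise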
# [3] = probe aNOTCH2 binding on compound microarray – biochemical, small-molecule microarray, 635/667 nm fluorescence, primary screen (AID 1121); conditions: higher = more signal;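 further: score merges feature fluorescence read at 667 nm with its signal to noise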
# [4] = target: Carbonic anhydrase 2 (Homo sapiens) (UniProt P00918); assay: compounds binding carbonic anhydrase 2 – biochemical, small-molecule microarray, Alexa647-labelled CAII, profiling panel (AID 1122); conditions: CAII-A647 binding fluorescence, higher = more signal
# [5] = COS7 lysate on small-molecule microarray, probe aHis, 635 nm (AID 1123); conditions: COS7 cell lysate, fluorescence, higher = more signal;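 further: z-score combines 667nm fluorescence intensity with signal-to-noise per printed compound spot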
# [6] = probe aLAP1 signal on lysate-treated microarray – cell lysate, small-molecule microarray, COS7 lysate, primary screen (AID 1124); conditions: probe aLAP1, fluorescence, higher = more signal;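 further: lysate comes from COS7 cells expressing LAP1 and is applied at 0.3 µg/mL; score merges spot fluorescence near 667 nm with signal-to-noise over triplicate slides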
# Sam68 (KHDRBS1) = assay: compounds binding KHDRBS1 protein – biochemical, small-molecule microarray, 635 nm fluorescence, primary screen (AID 1125); conditions: higher = more signal;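 further: score merges 667 nm channel intensity with signal to noise over triplicate slides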
# [7] = system: Chordin-like protein 2 (CHRDL2); assay: compounds binding chordin-like 2 – biochemical, small-molecule microarray, 635 nm fluorescence, primary screen (AID 1126); conditions: fluorescence 635 nm, higher = more signal;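 further: printed compound slides probed with Chrdl2 protein at 4 µg/mL for 1 h at 4 C; score merges 667 nm emission intensity with signal to noise over three replicate slides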
# [8] = target: Concanavalin-A (Canavalia ensiformis) (UniProt P02866); assay: compounds binding concanavalin A lectin – biochemical, small-molecule microarray, Alexa647 label, 635 nm, artefact control for SMM control protein annotation, primary screen (AID 1127); conditions: ConA-A647 binding fluorescence, higher = more signal;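 further: z combines 667 nm emission intensity with signal-to-noise across three replicate slides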
# Chain of Concanavalin-A (Canavalia ensiformis) (P02866 whole entry, looked up): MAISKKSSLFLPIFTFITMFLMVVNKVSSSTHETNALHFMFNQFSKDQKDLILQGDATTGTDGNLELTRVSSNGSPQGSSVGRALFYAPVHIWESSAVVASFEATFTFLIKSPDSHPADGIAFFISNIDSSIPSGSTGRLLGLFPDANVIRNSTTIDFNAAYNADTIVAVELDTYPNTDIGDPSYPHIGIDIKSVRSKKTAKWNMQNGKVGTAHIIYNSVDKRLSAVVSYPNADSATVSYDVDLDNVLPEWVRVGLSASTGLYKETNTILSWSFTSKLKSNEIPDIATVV
# [9] = compounds binding Alexa647 anti-His antibody – biochemical, small-molecule microarray, 635 nm fluorescence, artefact control for SMM control protein annotation, primary screen (AID 1128); conditions: higher = more signal;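 further: score merges feature fluorescence with signal-to-noise for each printed compound spot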
# [10] = system: Human papillomavirus type 1a E7 protein (residues 1-88); assay: HPV1a E7 small-molecule binders, primary screen, biochemical, small-molecule microarray, residues 1-88, 635 nm (AID 1129); conditions: small-molecule microarray binding, fluorescence 635 nm; higher = more signal
# [11] = target: Focal adhesion kinase 1 (Homo sapiens) (UniProt Q05397); assay: PTK2 protein binding on printed compound slides – biochemical, small-molecule microarray, 635/667 nm fluorescence, BSA, DTT, primary screen (AID 1130); conditions: 635 nm fluorescence, higher = more signal;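 further: composite of spot emission at 667 nm and signal to noise over triplicate slides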
# Chain of Focal adhesion kinase 1 (Homo sapiens) (Q05397 whole entry, looked up): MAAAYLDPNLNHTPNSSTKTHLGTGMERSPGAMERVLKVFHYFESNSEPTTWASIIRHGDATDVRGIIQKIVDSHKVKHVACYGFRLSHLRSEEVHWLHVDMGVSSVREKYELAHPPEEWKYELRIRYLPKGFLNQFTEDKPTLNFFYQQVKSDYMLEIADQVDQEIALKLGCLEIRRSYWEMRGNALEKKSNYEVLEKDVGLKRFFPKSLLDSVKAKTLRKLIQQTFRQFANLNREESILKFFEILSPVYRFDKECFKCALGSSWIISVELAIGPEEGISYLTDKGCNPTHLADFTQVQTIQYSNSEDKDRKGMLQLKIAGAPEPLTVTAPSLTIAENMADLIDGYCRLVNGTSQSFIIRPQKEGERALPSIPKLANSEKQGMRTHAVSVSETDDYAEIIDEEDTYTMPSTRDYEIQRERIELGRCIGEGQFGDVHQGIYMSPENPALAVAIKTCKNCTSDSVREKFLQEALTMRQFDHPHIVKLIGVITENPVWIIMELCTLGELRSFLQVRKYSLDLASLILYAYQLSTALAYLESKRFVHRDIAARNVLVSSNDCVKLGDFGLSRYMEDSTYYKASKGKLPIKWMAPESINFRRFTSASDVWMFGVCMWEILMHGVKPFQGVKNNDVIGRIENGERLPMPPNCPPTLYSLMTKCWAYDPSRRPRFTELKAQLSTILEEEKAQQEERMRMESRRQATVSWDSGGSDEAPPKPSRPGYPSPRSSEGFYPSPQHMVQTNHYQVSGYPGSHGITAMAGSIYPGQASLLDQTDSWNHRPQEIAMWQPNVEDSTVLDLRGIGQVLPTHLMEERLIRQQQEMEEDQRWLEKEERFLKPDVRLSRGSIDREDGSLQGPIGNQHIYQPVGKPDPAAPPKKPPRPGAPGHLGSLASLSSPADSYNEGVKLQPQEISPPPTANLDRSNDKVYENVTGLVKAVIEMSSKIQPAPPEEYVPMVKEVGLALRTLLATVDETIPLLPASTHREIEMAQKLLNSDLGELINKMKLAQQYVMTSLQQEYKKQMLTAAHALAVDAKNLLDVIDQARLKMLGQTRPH
# [12] = system: Fibrinogen (Alexa647-labelled); assay: Alexa647-fibrinogen binding to printed small molecules – biochemical, small-molecule microarray, 635/667 nm fluorescence, artefact control for SMM control-protein annotation, profiling panel (AID 1131); conditions: fibrinogen-A647 binding fluorescence, higher = more signal;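 further: z-score merges 667 nm fluorescence with per-spot signal-to-noise over triplicate slides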
# [13] = target: Follistatin (Homo sapiens) (UniProt P19883); assay: FST protein binding to printed compounds – biochemical, small-molecule microarray, 635/667 nm fluorescence, primary screen (AID 1132); conditions: 635 nm fluorescence, higher = more signal
# Chain of Follistatin (Homo sapiens) (P19883 whole entry, looked up): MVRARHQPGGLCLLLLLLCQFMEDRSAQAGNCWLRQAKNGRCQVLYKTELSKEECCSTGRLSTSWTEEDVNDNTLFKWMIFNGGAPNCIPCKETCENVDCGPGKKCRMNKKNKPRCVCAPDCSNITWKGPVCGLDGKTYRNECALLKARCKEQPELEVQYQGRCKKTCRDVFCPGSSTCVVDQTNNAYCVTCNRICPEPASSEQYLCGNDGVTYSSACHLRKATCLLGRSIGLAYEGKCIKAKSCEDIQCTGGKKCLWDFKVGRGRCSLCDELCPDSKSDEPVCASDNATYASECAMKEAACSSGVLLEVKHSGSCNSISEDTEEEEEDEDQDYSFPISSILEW
# [14] = target: Fibroblast growth factor 2 (Homo sapiens) (UniProt P09038); assay: basic fibroblast growth factor binding to printed compounds – biochemical, small-molecule microarray, 635/667 nm fluorescence, primary screen (AID 1133); conditions: FGF2, fluorescence 635/667, higher = more signal
# Chain of Fibroblast growth factor 2 (Homo sapiens) (P09038 whole entry, looked up): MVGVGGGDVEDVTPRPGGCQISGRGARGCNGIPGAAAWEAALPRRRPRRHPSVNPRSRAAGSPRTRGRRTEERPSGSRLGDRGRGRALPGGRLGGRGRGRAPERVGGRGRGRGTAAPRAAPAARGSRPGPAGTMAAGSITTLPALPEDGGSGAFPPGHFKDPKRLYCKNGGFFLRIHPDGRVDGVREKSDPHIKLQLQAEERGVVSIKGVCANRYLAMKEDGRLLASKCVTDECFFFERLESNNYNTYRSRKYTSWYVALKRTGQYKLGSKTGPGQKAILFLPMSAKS
# [15] = JC-1 mitochondrial potential readout, lung cancer cells – cell-based, A549, JC-1 fluorescence, basal, 24 h, 100 nL, profiling panel (AID 1138); conditions: higher = more signal;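 further: A549 lung adenocarcinoma cells under basal conditions with no added stimulus; test concentration not given here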
# Lefty1 = Lefty1 protein binding to printed compounds – biochemical, small-molecule microarray, 635/667 nm fluorescence, primary screen (AID 1139); conditions: fluorescence 635/667, higher = more signal
# [16] = system: wheat germ agglutinin (Triticum aestivum), Alexa647-labelled; assay: Alexa647-WGA lectin binding to printed small molecules – biochemical, small-molecule microarray, 635/667 nm fluorescence, artefact control for SMM control-protein annotation, profiling panel (AID 1140); conditions: WGA-A647 binding, 635 nm fluorescence, higher = more signal;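 further: score merges 667 nm feature emission with signal to noise over triplicate slides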
# [17] = target: Luciferin 4-monooxygenase (Photinus pyralis) (UniProt P08659); assay: inhibition of purified Photinus pyralis luciferase – biochemical, luminescence, purified enzyme, 2006 set, primary screen (AID 1141); conditions: purified firefly luciferase, SteadyGlo luminescence, 30 min; higher = more signal, called active from +8 up or from −8 down;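 further: cell-free assay with purified firefly luciferase at 100 ng per well in PBS; test concentration not given here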
# Chain of Luciferin 4-monooxygenase (Photinus pyralis) (P08659 whole entry, looked up): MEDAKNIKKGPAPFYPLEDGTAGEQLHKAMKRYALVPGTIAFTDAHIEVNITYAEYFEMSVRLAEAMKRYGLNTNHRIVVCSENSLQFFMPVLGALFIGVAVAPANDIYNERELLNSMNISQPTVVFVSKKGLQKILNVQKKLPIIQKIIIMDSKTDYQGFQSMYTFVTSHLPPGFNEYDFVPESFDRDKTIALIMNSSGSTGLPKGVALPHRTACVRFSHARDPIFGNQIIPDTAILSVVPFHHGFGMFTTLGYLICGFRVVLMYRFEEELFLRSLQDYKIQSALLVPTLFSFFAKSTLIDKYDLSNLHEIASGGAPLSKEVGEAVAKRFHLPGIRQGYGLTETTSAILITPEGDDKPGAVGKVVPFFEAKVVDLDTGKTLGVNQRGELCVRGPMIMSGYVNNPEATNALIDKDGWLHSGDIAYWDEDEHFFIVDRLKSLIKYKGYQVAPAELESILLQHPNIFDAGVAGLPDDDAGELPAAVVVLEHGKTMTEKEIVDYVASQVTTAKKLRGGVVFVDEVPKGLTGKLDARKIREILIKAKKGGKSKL
SMILES,composite z-score (Albumin (Bos taurus)),composite Z-score [1],composite z-score [2],composite z-score [3],composite z-score [4],composite z-score [5],composite z-score [6],composite z-score (Sam68 (KHDRBS1)),composite z-score [7],composite z-score [8],composite z-score [9],composite z-score [10],composite z-score [11],composite z-score [12],composite z-score [13],composite z-score [14],z-score [15],composite z-score (Lefty1),composite z-score [16],z-score [17]
O=C(NCC(F)(F)F)[C@@H]1c2ccccc2C(=O)N(C2Cc3ccccc3C2)[C@H]1c1ccc(CO)cc1,0.0975,-1.34 (inactive),-0.0362,-0.0907,0.414,-0.0023,0.386,-0.945,-1.3,-1,-1.02,-0.801,-0.26,-1.58,-0.871,-0.485,2.62,-1.25,-2.05,-1.04 (inactive)
COc1ccc([Si](C)(C)[C@H]2[C@H](CCO)O[C@@]3(C(=O)N(Cc4ccc(N5C(=O)c6cccc7cccc5c67)cc4)c4ccccc43)[C@@H]2C)cc1,0.258,0.466 (inactive),-0.214,-0.123,0.346,0.249,0.0741,-0.465,-1.06,0.609,0.21,-0.141,-0.266,0.193,-0.771,-0.611,1.9,-0.255,0.796,-0.558 (inactive)
CO[C@H]1O[C@H](CO)[C@@H](OC(=O)CCc2ccccc2)[C@@H]2OC(=O)[C@H](Cc3ccccc3)C/C=C/C[C@@H](Cc3ccccc3)C(=O)O[C@@H]12,-0.707,0.508 (inactive),-0.19,-0.0928,0.746,0.75,-0.662,0.506,-0.845,-1.04,-0.13,-0.109,0.186,-0.565,-0.618,-0.38,1.01,-0.71,-1.32,-1.21 (inactive)
CCOC(=O)C[C@H]1[C@H](OC(=O)c2ccc(-c3ccccc3)cc2)[C@@H](NC(=O)c2ccccc2)c2cc(OCCCO)ccc2N1C(=O)c1ccccc1,0.842,0.0948 (inactive),0.0162,-0.0232,0.395,1.67,0.658,1.33,-0.519,0.818,0.698,0.925,0.372,0.851,-0.129,0.253,2.3,-0.0764,0.646,-0.517 (inactive)
C=CCC(OC(C)=O)[C@@H]1[C@@H](N(Cc2cccc3ccccc23)C(=O)c2cccc3ccccc23)c2cc(OCCCO)ccc2N1C(=O)Cc1ccc(OC)cc1 (stereo not given in full),0.107,0.464 (inactive),0.128,-0.0797,0.447,1.04,0.484,0.457,0.0561,-0.653,0.856,0.0512,-0.0125,0.263,0.921,0.103,0.924,0.306,0.655,-0.378 (inactive)
C=CCN1C(=O)[C@@]2(O[C@@H](CCn3cc(CCO)nn3)[C@H]([Si](C)(C)c3ccc(OC)cc3)[C@H]2C)c2cc(NC(=O)c3ccc(OC)cc3)ccc21,-0.0754,-0.444 (inactive),0.0676,0.443,0.156,1.36,0.493,1.15,0.808,1.08,0.309,0.812,0.129,0.323,1.14,0.645,2.77,1.02,0.922,-1.51 (inactive)
C[N+](C)(C)CCCC[C@@H]1NC(=O)[C@@H]2C[C@H](C(=O)NCCCCCNC(=O)CS)[C@H](c3ccc(O)cc3)N2C1=O,-0.172,-0.419 (inactive),-0.152,-0.179,0.728,1.05,0.453,0.245,-0.479,1.12,1.6,0.076,-0.0206,0.141,1.46,1.19,1.52,1.02,0.477,-0.703 (inactive)
NC(=O)N1C(=O)C2C(C1=O)C1C=C(c3ccc(CO)cc3)C2C(C2CC2)N1Cc1cc2c(cc1Br)OCO2 (stereo not given),0.585,0.219 (inactive),-0.0377,-0.0745,0.762,1.32,-0.421,0.61,-0.312,0.574,2.29,0.066,0.138,0.157,0.197,-0.149,1.96,0.828,0.216,-2.17 (inactive)
COC(=O)C1=CC(c2ccc(CO)cc2)=CC(c2cccs2)N(C)C=C1C(=O)OC (stereo not given),0.208,0.875 (inactive),-0.0023,-0.14,0.589,2,0.387,0.494,-1.14,0.494,1.48,-0.351,1.18,-0.141,0.23,-0.485,1.08,-0.116,0.84,-0.822 (inactive)
C=CC[C@]1(C(=O)N(C)C)N=C(c2ccc(OCCCO)cc2)O[C@H]1c1ccccc1CN=[N+]=[N-],0.79,0.328 (inactive),-0.014,0.0111,0.548,2.11,0.79,1.04,-0.474,1.11,1.84,1.23,0.418,0.415,1.27,0.521,2.49,-0.168,0.757,-1.12 (inactive)
